Measurements taken from the supplement of paper PMC11219838.

Test system: Meloidogyne hapla J2
Assay: proportion of mobile M. hapla J2 relative to DMSO control (fraction of DMSO control); higher = more viable, less nematicidal, active = 0.7 or less
Details: 60 µM; 5 days; temperature: 20 °C
Outline: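 Compound was pinned to 60 µM final (0.6% v/v DMSO) into 96-well wells, each holding about 25 M. hapla J2 in distilled water. Plates were sealed and shaken for 5 days at 20 °C and 200 rpm, then given 2 µL 1 M NaOH per well. Microscopic mobility scores were normalised to the mean of the plate's own DMSO wells, eight per plate, with two biological replicates averaged.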

Row | SMILES | proportion of mobile M. hapla J2
1 | CC(Oc1ccc(C(C)(C)C)cc1)c1nc(-c2ccncc2)no1 (stereo not drawn) | 0.856 (inactive)
2 | Clc1ccc(CSc2nnc(-c3ccc(Cl)cc3)o2)cc1 | 0.914 (inactive)
3 | N#Cc1ccccc1CSc1nnc(-c2ccco2)o1 | 0.859 (inactive)
4 | CC(=O)Nc1cccc(-c2nnc(SCc3ccc(F)cc3)o2)c1 | 0.959 (inactive)
5 | COc1ccc(Cl)cc1-c1noc(COc2ccccc2C)n1 | 0.977 (inactive)
6 | Cc1cc(NC(=O)CSc2nnc(-c3ccccc3Cl)o2)no1 | 0.915 (inactive)
7 | COc1ccc(-c2noc(-c3cccc(F)c3)n2)cc1 | 1 (inactive)
8 | Cc1cccc(-c2nnc(SCC(=O)Nc3ccccc3F)o2)c1 | 0.753 (inactive)
9 | Cc1ccc(OCc2nc(-c3ccc4c(c3)OCO4)no2)cc1C | 1.04 (inactive)
10 | COc1nc(-c2ccc(Cl)cc2)ccc1-c1noc(-c2ccncc2)n1 | 0.921 (inactive)
11 | COc1ccc(Cl)cc1-c1nnc(SCC(=O)Nc2nccs2)o1 | 0.826 (inactive)
12 | Cc1ccc(-c2nc(-c3cccnc3)no2)cc1Cl | 1.02 (inactive)
13 | CC(C)(C)c1ccc(-c2noc(COc3ccccc3)n2)cc1 | 0.776 (inactive)
14 | Cc1cccc(-c2nnc(SCC(=O)Nc3ccc(Br)c(C)c3C)o2)c1 | 1 (inactive)
15 | Cn1c(SCc2nc(-c3cccs3)no2)nnc1-c1ccco1 | 0.932 (inactive)
16 | COc1cccc(-c2noc(COc3ccc4ccccc4c3)n2)c1 | 1.04 (inactive)
17 | Brc1ccc(-c2noc(-c3ccc4c(c3)OCO4)n2)cc1 | 1.03 (inactive)
18 | Brc1ccc(-c2nc(-c3cccnc3)no2)cc1 | 0.984 (inactive)
19 | Cc1cc(OCc2nc(-c3ccccc3)no2)ccc1Cl | 0.844 (inactive)
20 | Cc1cc(C)c(NC(=O)CSc2nnc(-c3ccc(Br)cc3)o2)c(C)c1 | 1 (inactive)

Row | SMILES | proportion of mobile M. hapla J2
21 | CCOC(=O)c1c(NC(=O)CSc2nnc(-c3ccc(Cl)cc3)o2)sc(C)c1C | 1.09 (inactive)
22 | Cc1ccc(OCc2nc(-c3ccc(Cl)cc3)no2)c(C)c1 | 0.997 (inactive)
23 | COc1ccc(OC(C)c2nc(-c3ccccn3)no2)cc1 (stereo not drawn) | 1.03 (inactive)
24 | COc1ccc(-c2noc(-c3cc(C)ccc3C)n2)cc1 | 0.916 (inactive)
25 | CC(C)(C)NC(=O)c1ccccc1-c1nc(-c2ccccc2)no1 | 0.886 (inactive)
26 | COc1ccccc1-c1nnc(SCc2ccccc2C)o1 | 0.929 (inactive)
27 | Fc1ccc(-c2noc(COc3ccccc3)n2)cc1 | 1.07 (inactive)
28 | CCOc1nc(-c2ccc(C)cc2)ccc1-c1noc(-c2ccncc2)n1 | 0.901 (inactive)
29 | Brc1ccc(CSc2nnc(-c3ccncc3)o2)cc1 | 1.01 (inactive)
30 | Fc1ccc(-c2nc(-c3ccc(Cl)cc3)no2)cc1 | 0.919 (inactive)
31 | O=C(CSc1nnc(-c2cccc(Cl)c2)o1)Nc1ccccc1 | 0.813 (inactive)
32 | COc1cccc(NC(=O)c2ccccc2-c2nc(-c3ccc(F)cc3)no2)c1 | 0.822 (inactive)
33 | CCc1ccc(OCc2nc(-c3ccc(C)cc3)no2)cc1 | 1.04 (inactive)
34 | CCC(=O)Nc1ccccc1-c1nc(-c2ccncc2)no1 | 0.938 (inactive)
35 | c1cncc(-c2noc(COc3cccc4ccccc34)n2)c1 | 0.991 (inactive)
36 | CNC(=O)c1ccccc1-c1nc(-c2ccccc2Cl)no1 | 1 (inactive)
37 | Cc1ccc(OCc2nc(-c3ccc(Br)o3)no2)cc1C | 1 (inactive)
38 | Cc1cccc(OCc2nc(-c3ccccc3Cl)no2)c1 | 1.08 (inactive)
39 | O=C(CSc1nnc(-c2ccccc2Cl)o1)Nc1ccccn1 | 0.946 (inactive)

Test system: Caenorhabditis elegans dauer (daf-2(e1370))
Assay: proportion of mobile C. elegans dauer larvae relative to DMSO control (fraction of DMSO control); higher = more viable, less nematicidal, active = 0.63 or less; extreme values may be limits of the assay
Details: 60 µM; 5 days; temperature: 20 °C
Outline: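 Synchronized C. elegans larvae were kept for 48 h at 25 °C on MYOB plates seeded with E. coli OP50 to induce dauer formation, and roughly 20 dauers were transferred into each well of a 96-well plate containing liquid NGM. Compound was pinned in to a final concentration of 60 µM with 0.6% v/v DMSO, and the sealed plates were shaken at 200 rpm for 5 days at 20 °C. The fraction of mobile worms was scored under a dissection microscope against DMSO-only wells and averaged across two biological replicates.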

Row | SMILES | proportion of mobile C. elegans dauer larvae
40 | CC(Oc1ccc(C(C)(C)C)cc1)c1nc(-c2ccncc2)no1 (stereo not drawn) | 1 (inactive)
41 | Clc1ccc(CSc2nnc(-c3ccc(Cl)cc3)o2)cc1 | 1 (inactive)
42 | N#Cc1ccccc1CSc1nnc(-c2ccco2)o1 | 0.85 (inactive)
43 | CC(=O)Nc1cccc(-c2nnc(SCc3ccc(F)cc3)o2)c1 | 1 (inactive)
44 | COc1ccc(Cl)cc1-c1noc(COc2ccccc2C)n1 | 1 (inactive)
45 | Cc1cc(NC(=O)CSc2nnc(-c3ccccc3Cl)o2)no1 | 1 (inactive)
46 | COc1ccc(-c2noc(-c3cccc(F)c3)n2)cc1 | 1 (inactive)
47 | Cc1cccc(-c2nnc(SCC(=O)Nc3ccccc3F)o2)c1 | 1 (inactive)
48 | Cc1ccc(OCc2nc(-c3ccc4c(c3)OCO4)no2)cc1C | 1 (inactive)
49 | COc1nc(-c2ccc(Cl)cc2)ccc1-c1noc(-c2ccncc2)n1 | 1 (inactive)
50 | COc1ccc(Cl)cc1-c1nnc(SCC(=O)Nc2nccs2)o1 | 1 (inactive)
51 | Cc1ccc(-c2nc(-c3cccnc3)no2)cc1Cl | 1 (inactive)
52 | CC(C)(C)c1ccc(-c2noc(COc3ccccc3)n2)cc1 | 1 (inactive)
53 | Cc1cccc(-c2nnc(SCC(=O)Nc3ccc(Br)c(C)c3C)o2)c1 | 1 (inactive)
54 | Cn1c(SCc2nc(-c3cccs3)no2)nnc1-c1ccco1 | 1 (inactive)
55 | COc1cccc(-c2noc(COc3ccc4ccccc4c3)n2)c1 | 1 (inactive)
56 | Brc1ccc(-c2noc(-c3ccc4c(c3)OCO4)n2)cc1 | 1 (inactive)
57 | Brc1ccc(-c2nc(-c3cccnc3)no2)cc1 | 0.552 (active)
58 | Cc1cc(OCc2nc(-c3ccccc3)no2)ccc1Cl | 1 (inactive)
59 | Cc1cc(C)c(NC(=O)CSc2nnc(-c3ccc(Br)cc3)o2)c(C)c1 | 1 (inactive)

Row | SMILES | proportion of mobile C. elegans dauer larvae
60 | CCOC(=O)c1c(NC(=O)CSc2nnc(-c3ccc(Cl)cc3)o2)sc(C)c1C | 1 (inactive)
61 | Cc1ccc(OCc2nc(-c3ccc(Cl)cc3)no2)c(C)c1 | 1 (inactive)
62 | COc1ccc(OC(C)c2nc(-c3ccccn3)no2)cc1 (stereo not drawn) | 1 (inactive)
63 | COc1ccc(-c2noc(-c3cc(C)ccc3C)n2)cc1 | 1 (inactive)
64 | CC(C)(C)NC(=O)c1ccccc1-c1nc(-c2ccccc2)no1 | 1 (inactive)
65 | COc1ccccc1-c1nnc(SCc2ccccc2C)o1 | 1 (inactive)
66 | Fc1ccc(-c2noc(COc3ccccc3)n2)cc1 | 0.5 (active)
67 | CCOc1nc(-c2ccc(C)cc2)ccc1-c1noc(-c2ccncc2)n1 | 1 (inactive)
68 | Brc1ccc(CSc2nnc(-c3ccncc3)o2)cc1 | 1 (inactive)
69 | Fc1ccc(-c2nc(-c3ccc(Cl)cc3)no2)cc1 | 1 (inactive)
70 | O=C(CSc1nnc(-c2cccc(Cl)c2)o1)Nc1ccccc1 | 1 (inactive)
71 | COc1cccc(NC(=O)c2ccccc2-c2nc(-c3ccc(F)cc3)no2)c1 | 1 (inactive)
72 | CCc1ccc(OCc2nc(-c3ccc(C)cc3)no2)cc1 | 1 (inactive)
73 | CCC(=O)Nc1ccccc1-c1nc(-c2ccncc2)no1 | 1 (inactive)
74 | c1cncc(-c2noc(COc3cccc4ccccc34)n2)c1 | 1 (inactive)
75 | CNC(=O)c1ccccc1-c1nc(-c2ccccc2Cl)no1 | 1 (inactive)
76 | Cc1ccc(OCc2nc(-c3ccc(Br)o3)no2)cc1C | 1 (inactive)
77 | Cc1cccc(OCc2nc(-c3ccccc3Cl)no2)c1 | 1 (inactive)
78 | O=C(CSc1nnc(-c2ccccc2Cl)o1)Nc1ccccn1 | 1 (inactive)
